An excerpt weighted towards active compounds, which were near 4.7% of everything screened.
GDH-TPI counter-1: GDH-TPI coupling enzyme inhibitors, primary screen, artefact control for M. tuberculosis FBA inhibitor project, biochemical, absorbance, full deck; GDH-TPI coupled enzyme counterscreen, NADH absorbance; inhibition, % at 4.8 µM; 1.2% of 360,000 active; AID 588335, 2011
DUSP3 inh: VHR1 phosphatase inhibitors, primary screen, biochemical, absorbance, uHTS | recombinant VHR phosphatase, pNPP absorbance | inhibition, % at 13.3 µM | 0.52% of 290,000 active | AID 1654, 2009; in the data active = inhibition above about 50%
3CLpro inhibitor: SARS-CoV 3CLpro protease inhibitors, primary screen, biochemical, quenched FRET; Replicase polyprotein 1ab (Severe acute respiratory syndrome coronavirus), P0C6X7; recombinant SARS-CoV 3CLpro, quenched FRET peptide cleavage; inhibition, % at 6 µM; 0.14% of 290,000 active; in the data active = inhibition above about 12%
FBA Mtb inh: Mtb FBA enzyme inhibitors, primary screen, biochemical, fluorescence, strain H37Rv; 2.3% of 360,000 active; purified M. tuberculosis FBA, fluorescence read-out; Fructose-bisphosphate aldolase (Mycobacterium tuberculosis (strain ATCC 25618 / H37Rv)), …; inhibition, % at 1 µM; in the data active = inhibition above about 27%
RecA intein inh: Mtb RecA intein splicing inhibitors, primary screen, biochemical, fluorescence, HTS; cell-free RecA intein splicing; AID 2221, 2009; Protein RecA (Mycobacterium tuberculosis (strain ATCC 25618 / H37Rv)), P9WHJ3; inhibition, % (test concentration not listed); 0.75% of 290,000 active; in the data active = inhibition above about 30%
Target sequence (P9WHJ3 whole entry, looked up): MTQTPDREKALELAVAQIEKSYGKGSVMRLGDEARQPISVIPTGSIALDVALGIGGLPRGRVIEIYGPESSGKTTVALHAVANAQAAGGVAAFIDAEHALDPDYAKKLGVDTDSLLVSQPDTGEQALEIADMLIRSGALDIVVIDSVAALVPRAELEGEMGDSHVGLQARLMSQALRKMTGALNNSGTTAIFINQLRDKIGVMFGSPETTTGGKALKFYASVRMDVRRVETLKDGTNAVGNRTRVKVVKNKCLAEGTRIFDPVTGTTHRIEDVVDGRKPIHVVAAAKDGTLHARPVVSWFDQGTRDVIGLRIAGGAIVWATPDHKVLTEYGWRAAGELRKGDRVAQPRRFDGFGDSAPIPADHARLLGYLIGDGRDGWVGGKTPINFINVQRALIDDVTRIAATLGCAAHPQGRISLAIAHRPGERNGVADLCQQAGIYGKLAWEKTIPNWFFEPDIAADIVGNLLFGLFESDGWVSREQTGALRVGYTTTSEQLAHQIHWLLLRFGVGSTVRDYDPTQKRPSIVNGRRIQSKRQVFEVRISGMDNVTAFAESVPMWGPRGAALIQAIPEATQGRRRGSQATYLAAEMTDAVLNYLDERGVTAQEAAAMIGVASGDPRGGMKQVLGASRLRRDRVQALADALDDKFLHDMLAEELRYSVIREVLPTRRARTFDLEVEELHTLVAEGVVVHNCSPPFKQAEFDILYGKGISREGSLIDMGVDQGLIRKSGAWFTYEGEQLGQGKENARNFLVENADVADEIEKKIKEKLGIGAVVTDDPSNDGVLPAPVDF
CCHF vOTU inh: CCHFV vOTU protease inhibitors, primary screen, biochemical, Pep-AMC substrate, fluorescence; 0.55% of 370,000 active; inhibition, % at 11.5 µM
Mtb FBA confirm: M. tuberculosis aldolase blockers, biochemical, fluorescence, strain H37Rv, confirmation; purified M. tuberculosis FBA, fluorescence read-out; AID 651616, 2012; inhibition, % at 1 µM; 78% of 5,600 active; shares compounds with FBA Mtb inh; in the data active = inhibition above about 27%
GDH-TPI counter-2: GDH-TPI coupling enzyme inhibitors, artefact control for M. tuberculosis FBA inhibitor project, biochemical, fluorescence, high throughput; AID 652141, 2013; inhibition, % at 1 µM; 81% of 5,600 active; GDH-TPI coupled enzyme counterscreen; shares compounds with FBA Mtb inh; in the data active = inhibition above about 10%
GDH-TPI dose: GDH-TPI coupling enzyme inhibitors, dose response, artefact control for M. tuberculosis FBA inhibitor project, biochemical, fluorescence, IC50; 79% of 170 active; IC50, µM; shares compounds with FBA Mtb inh; AID 652145, 2013; GDH-TPI coupled enzyme assay, artifact counterscreen; call rule not given here
Numbers stand for hits; 0 = inactive; - = not tested or not shown; + = active, no number. Rule as the data show it, unless noted: active = inhibition above about 30%; inactive = the rest.

SMILES	GDH-TPI counter-1	DUSP3 inh	3CLpro inhibitor	FBA Mtb inh	RecA intein inh	CCHF vOTU inh	Mtb FBA confirm	GDH-TPI counter-2	others
COc1ccccc1NC(=O)CCNC(=O)c1ccc(C)cc1	0	0	0	0	0	0	-	-
Cc1nc2oc3c(NCC4CCCO4)ncnc3c2c2c1COC(C)(C)C2 (stereo unspecified)	0	0	0	102	0	0	+	185
CCc1ccc2[nH]c3nc(C)cc(C)c3c(=O)c2c1	0	0	0	75	0	0	75	59
COC(=O)c1ccc(-c2ccc(/C=N/NC(=O)CC3(C)OCCCO3)o2)cc1	0	0	0	34	0	0	+	177
O=C1NC(=O)C(Cc2ccc(O)cc2)N1 (stereo unspecified)	0	-	-	0	-	0	-	-
COc1cc(C)c(C2NC(=O)c3ccccc3N2)cc1C (stereo unspecified)	0	-	-	0	-	0	-	-
Cc1csc2ncc(C(=O)NCc3ccco3)c(=O)n12	0	0	0	35	0	0	124	115
N#Cc1c(Nc2ccccc2)[n+]([O-])c2ccc(Cl)cc2[n+]1[O-]	0	-	-	0	-	0	-	-
Nc1sc(Cc2ccccc2)cc1C(=O)c1c(-c2ccccc2)[nH]c2ccccc12	-	-	-	-	-	0	-	-
COc1ccc(-c2cc3nc(NCCN4CCCC4)n(C)c(=O)c3s2)cc1OC	0	-	-	39	-	0	96	73
C=CCNc1oc(-c2ccc(Cl)cc2)nc1C#N	0	-	-	0	-	0	-	-
COc1ccc(C)cc1S(=O)(=O)N1CCOCC1	0	0	0	0	0	0	-	-
COc1ccccc1CNC(=O)Cn1cc([N+](=O)[O-])ccc1=O	0	0	0	0	0	0	-	-
CN(C)S(=O)(=O)c1cccc(NC(=S)N/N=C/C2CC=CCC2)c1 (stereo unspecified)	0	0	0	0	0	0	-	-
COc1cccc(/C=N/NC(=O)c2c(C)nc3ccc(Br)cn23)c1	0	0	0	0	0	0	-	-
Cc1ccc(CN2CCSc3ccc(C(=O)NCc4cccnc4)cc32)cc1	0	0	0	69	0	0	0	23
COc1ccc(OC)c(CN2C(=O)c3ccccc3C2c2nnnn2Cc2ccccc2)c1 (stereo unspecified)	-	-	-	-	-	0	-	-
O=S1(=O)c2ccc(N3CCN(Cc4ccccc4F)CC3)cc2Oc2ccccc2CN1Cc1cn(Cc2cccc(C(F)(F)F)c2)nn1	-	-	-	-	-	0	-	-
Cc1ccc(Cn2c(=N)c(C#N)cc3c(=O)n4cccc(C)c4nc32)cc1	-	0	0	-	0	-	-	-
O=C(NCC1CC1)c1ccc(-c2cn[nH]c2)c2ccoc12	0	-	-	27.3	-	0	42.7	31.1
O=CN1CCN(C(=O)C2CCN(c3ncnc4c3sc3cccc(F)c34)CC2)CC1	-	-	-	-	-	0	-	-
Clc1ccc(CNc2cnccn2)cc1Cl	0	0	0	61.2	0	0	0	0
O=C(NC1CCCCC1)c1csnn1	0	-	-	0	-	0	-	-
C/C(=N\NC(=O)c1cc(-c2cccs2)nc2ccccc12)c1ccccn1	0	0	0	33.7	0	0	98.7	91.7
CCOC(=O)c1cc2c(ccn2C)n1CC(=O)N(Cc1ccccc1)c1ccc(F)cc1	0	0	0	0	0	0	-	-
SMILES	GDH-TPI counter-1	DUSP3 inh	3CLpro inhibitor	FBA Mtb inh	RecA intein inh	CCHF vOTU inh	Mtb FBA confirm	GDH-TPI counter-2	others
COc1ccc(-c2cc(-c3nnc(SCC(=O)Nc4cccc(Cl)c4C)n3N)[nH]n2)cc1	-	-	-	-	-	0	-	-
Cc1cccnc1NC(=O)Nc1cccc2ccccc12	0	0	0	56	0	0	90	73
Cc1ccc(-c2cc3cccc[n+]3cc2-c2ccc(C)cc2)cc1	0	0	0	40	0	0	126	98
CCN(CC)c1ccc2cc(-c3nnc(-c4ccccc4)o3)c(=O)oc2c1	0	0	0	34	0	0	146	105
S=C(Nc1cccc2ccccc12)NC1CCCCC1	0	0	0	0	0	0	-	-
CCOc1ccc(CN2CCNC(=O)C2CC(=O)NCCc2nc(C)c3c(n2)CCC3)cc1 (stereo unspecified)	0	0	0	28	0	0	+	154
O=C(NCc1ccc(F)cc1)c1ccc(CS(=O)(=O)Cc2ccccc2F)o1	0	0	0	55.0	0	0	95.2	82.6
Cc1ccc(OCC(=O)Nc2ccc(C(=O)Nc3ccccc3C(=O)O)cc2)cc1C	0	-	-	0	-	0	-	-
O=C1C=C(c2ccccc2)CO1	0	-	-	0	-	0	-	-
COCCCNc1nc2ccccc2nc1NS(=O)(=O)c1cc(Cl)ccc1Cl	0	-	0	0	0	0	-	-
COc1ccc2oc(C(=O)OCC(=O)NC3CC3)c(C)c2c1	0	0	0	44	0	0	+	+
CS(=O)(=O)N(CC(=O)NC1CCCCCC1)Cc1ccc(Cl)cc1	0	0	0	0	0	0	-	-
CC1=CC2=NC(=O)CC(C)(C(=O)N(CC(=O)NC(C)(C)C)Cc3cccs3)N2C=C1 (stereo unspecified)	0	0	0	101	0	0	149	125
CN1C=CC(=C[N+](=O)[O-])N(C)C1=O	-	-	-	0	-	0	-	-
O=C(NCc1ccc(F)cc1)c1ccc(CS(=O)(=O)Cc2ccc(F)cc2)o1	0	0	0	0	0	0	-	-
Cc1ccc2cc(C#N)c(NCc3ccccc3)nc2c1	0	0	0	32	0	0	53	44
COC(=O)[C@@]12CCCCC=C1N(CCc1ccc(Cl)cc1)C(=O)[C@H]2CC(=O)NCCCCc1ccccc1	-	-	-	-	-	0	-	-
N#Cc1nc(-c2ccccc2)oc1NCCN1CCCCC1	0	0	0	81	0	0	67	68
